High-throughput results (PubChem)
Mtb FBA inh: inhibits M. tuberculosis FBA enzyme. 360,000 tested, 2.3% active. P9WQA3. purified M. tuberculosis FBA, fluorescence read-out. AID 588726. inhibition, % at 1 µM
BoNT A protease: inhibitors of Botulinum neurotoxin A light chain protease | 360,000 tested, 0.17% active | multiplex microsphere protease substrate cleavage, flow cytometry | inhibition, % at 10 µM; in the data active = inhibition above about 30%; inconclusive = no clear call, values can overlap the other calls
Anthrax LF inh2: blocks Bacillus anthracis lethal factor protease; 360,000 tested, 0.12% active; multiplex microsphere protease cleavage assay, LF; inhibition, % at 10 µM; P15917; in the data active = inhibition above about 30%; inconclusive = no clear call, values can overlap the other calls
GDH-TPI counter-1: counter-screen for M. tuberculosis FBA inhibitors: GDH-TPI coupled enzymes; GDH-TPI coupled enzyme counterscreen, NADH absorbance; inhibition, % at 4.8 µM; 360,000 tested, 1.2% active; in the data active = inhibition above about 30%
Bead autofluor: flagged as autofluorescent in microsphere protease counterscreen; compound autofluorescence counterscreen, microsphere flow cytometry; hits give high values; fluorescence intensity (no concentration beside the values); 360,000 tested, 3.1% active; AID 624483; in the data active = fluorescence intensity above about 16000; inconclusive = no clear call, values can overlap the other calls
BoNT F protease: blocks Botulinum neurotoxin F light chain protease | Multiplex microsphere protease cleavage assay, flow cytometry | inhibition, % at 10 µM | 360,000 tested, 0.22% active | AID 588497; in the data active = inhibition above about 35%, passing the limit was not always enough; inconclusive = no clear call, values can overlap the other calls
Mtb FBA confirm: Mtb FBA inhibition, confirmed | shares compounds with Mtb FBA inh | purified M. tuberculosis FBA, fluorescence read-out | inhibition, % at 1 µM | 5,600 tested, 78% active
GDH-TPI counter-2: GDH-TPI inhibition counter-screen for FBA inhibitors; 5,600 tested, 81% active; inhibition, % at 1 µM; shares compounds with Mtb FBA inh; GDH-TPI coupled enzyme counterscreen, fluorescence; in the data active = inhibition above about 10%
Numbers stand for hits. A selection: hits, their analogues and other compounds. The true share with any hit is near 6.6%. Cut-off read from the data, not from the text of the source, unless noted: active = inhibition above about 27%; inactive = the rest.

How did Cc1cc(NC(=O)CSc2nnc(COc3cccc(C)c3C)n2Cc2ccco2)no1 do in these assays?
Mtb FBA inh: inactive; BoNT A protease: inconclusive; Anthrax LF inh2: inactive; GDH-TPI counter-1: inactive; Bead autofluor: inactive; BoNT F protease: inactive

Results for O=c1nc2ccc(Cl)cn2c2ccc(S(=O)(=O)N3CCCCC3)cc12 ?
Mtb FBA inh: 60; BoNT A protease: inactive; Anthrax LF inh2: inactive; GDH-TPI counter-1: inactive; Bead autofluor: inactive; BoNT F protease: inactive; Mtb FBA confirm: inactive; GDH-TPI counter-2: inactive

What do the screens show for `COc1ccccc1COc1ccc2c(C)c(CCC(=O)O)c(=O)oc2c1C`?
Mtb FBA inh: inactive; BoNT A protease: inactive; Anthrax LF inh2: inactive; GDH-TPI counter-1: inactive; Bead autofluor: inactive; BoNT F protease: inactive

Results for COc1ccc(OCC(=O)N(C)CC2COc3ccccc3O2)cc1 (centres undefined) ?
Mtb FBA inh: inactive; BoNT A protease: inactive; Anthrax LF inh2: inactive; GDH-TPI counter-1: inactive; Bead autofluor: inactive; BoNT F protease: inactive

Results for CCCCn1nc2cc(C(=O)NCc3ccc(OC)cc3)ccc2c1OCC ?
Mtb FBA inh: 40; BoNT A protease: inactive; Anthrax LF inh2: inactive; GDH-TPI counter-1: inactive; Bead autofluor: inactive; BoNT F protease: inactive; Mtb FBA confirm: 94; GDH-TPI counter-2: 85

What do the screens show for `CCOC(=O)CC(=O)CSc1nc2c(cc1C#N)CCC2`?
Mtb FBA inh: 31.3; BoNT A protease: inactive; Anthrax LF inh2: inactive; GDH-TPI counter-1: inactive; Bead autofluor: inactive; BoNT F protease: inactive; Mtb FBA confirm: 80.1; GDH-TPI counter-2: 64.9

What do the screens show for `Cn1c(SCc2ccccc2C#N)nnc1-c1ccncc1`?
Mtb FBA inh: inactive; BoNT A protease: inactive; Anthrax LF inh2: inactive; GDH-TPI counter-1: inactive; Bead autofluor: inactive; BoNT F protease: inactive

Results for Cc1ccn2c(c1)nc(=O)c1cc(S(=O)(=O)N3CCCCC3)ccc12 ?
Mtb FBA inh: 54; BoNT A protease: inactive; Anthrax LF inh2: inactive; GDH-TPI counter-1: inactive; Bead autofluor: inactive; BoNT F protease: inactive; Mtb FBA confirm: 45; GDH-TPI counter-2: 39

What do the screens show for `CCOC(=O)c1sc(-c2ccc(OC)cc2)cc1NC(C)=O`?
Mtb FBA inh: 79; BoNT A protease: inactive; Anthrax LF inh2: inactive; GDH-TPI counter-1: inactive; Bead autofluor: inactive; BoNT F protease: inactive; Mtb FBA confirm: 153; GDH-TPI counter-2: 134

How did COC(=O)C1=CO[C@H](C)[C@H]2CN3CC[C@@]4(C(=O)Nc5ccccc54)[C@@H]3C[C@H]12 do in these assays?
Mtb FBA inh: inactive; BoNT A protease: inactive; Anthrax LF inh2: inactive; GDH-TPI counter-1: inactive; Bead autofluor: inactive; BoNT F protease: inactive

Results for CCC1CCCCN1Cc1c(O)ccc2c(=O)c(-c3ccccc3OC)coc12 (centres undefined) ?
Mtb FBA inh: 83; BoNT A protease: inactive; Anthrax LF inh2: inactive; GDH-TPI counter-1: inactive; Bead autofluor: inactive; BoNT F protease: inactive; Mtb FBA confirm: 43; GDH-TPI counter-2: 31

How did CC1CCC(NC(=O)CCN2C(=O)C3C4C=CC(C4)C3C2=O)CC1 (centres undefined) do in these assays?
Mtb FBA inh: inactive; BoNT A protease: inactive; Anthrax LF inh2: inactive; GDH-TPI counter-1: inactive; Bead autofluor: inactive; BoNT F protease: inactive

What do the screens show for `c1ccc(CCNc2ccc3ncc(-c4cccc5ccccc45)n3n2)nc1`?
Mtb FBA inh: inactive; BoNT A protease: inactive; Anthrax LF inh2: inactive; GDH-TPI counter-1: inactive; Bead autofluor: inactive; BoNT F protease: inactive

What do the screens show for `Cc1cc(=O)oc2cc(OCC(=O)N3CCN(C(=O)C4COc5ccccc5O4)CC3)ccc12` (centres undefined)?
Mtb FBA inh: 35; BoNT A protease: inactive; Anthrax LF inh2: inactive; GDH-TPI counter-1: inactive; Bead autofluor: inactive; BoNT F protease: inactive; Mtb FBA confirm: active; GDH-TPI counter-2: active

Results for Cc1nc(N2CCC(C)CC2)c2c(C)c(C(=O)Nc3ccc(C(F)(F)F)cc3)sc2n1 ?
Mtb FBA inh: 34; BoNT A protease: inactive; Anthrax LF inh2: inactive; GDH-TPI counter-1: inactive; Bead autofluor: inactive; BoNT F protease: inactive; Mtb FBA confirm: inactive; GDH-TPI counter-2: inactive

What do the screens show for `CCC(O)CNc1nc(SC)nc2sc3c(c12)CCN(C)C3` (centres undefined)?
Mtb FBA inh: 84; BoNT A protease: inactive; Anthrax LF inh2: inactive; GDH-TPI counter-1: inactive; Bead autofluor: inactive; BoNT F protease: inactive; Mtb FBA confirm: inactive; GDH-TPI counter-2: inactive

What do the screens show for `CCCCCCCCC(=O)N1C(C)CCC1C` (centres undefined)?
Mtb FBA inh: inactive; BoNT A protease: inactive; Anthrax LF inh2: inactive; GDH-TPI counter-1: inactive; Bead autofluor: inactive; BoNT F protease: inactive

What do the screens show for `Cc1ccc(-c2cc(-c3ccccc3)cc(-c3ccccc3)[n+]2-c2ccc(C(=O)O)cc2)cc1`?
Mtb FBA inh: 29; BoNT A protease: inactive; Anthrax LF inh2: inactive; GDH-TPI counter-1: inactive; Bead autofluor: inactive; BoNT F protease: inactive; Mtb FBA confirm: 49; GDH-TPI counter-2: 46

Results for CCOC(=O)C1=C(C)OC(N)=C(C#N)C12C(=O)N(C)c1ccccc12 (centres undefined) ?
Mtb FBA inh: inactive; BoNT A protease: inactive; Anthrax LF inh2: inactive; GDH-TPI counter-1: inactive; Bead autofluor: inactive; BoNT F protease: inactive

What do the screens show for `COc1ccc(OC)c(/C=C/C(=O)NCCc2nc3ccccc3[nH]2)c1`?
Mtb FBA inh: 50; GDH-TPI counter-1: inactive; Mtb FBA confirm: 83; GDH-TPI counter-2: 53

Results for CCCn1c(=O)[nH]c(=O)c2c(C(=O)OCC)cc(-c3cccs3)nc21 ?
Mtb FBA inh: 89; BoNT A protease: inactive; Anthrax LF inh2: inactive; GDH-TPI counter-1: inactive; Bead autofluor: inactive; BoNT F protease: inactive; Mtb FBA confirm: 100; GDH-TPI counter-2: 87

Results for COc1ccccc1N1C(=O)c2ccccc2NC1c1ccc(O)cc1 (centres undefined) ?
Mtb FBA inh: 42; BoNT A protease: inactive; Anthrax LF inh2: inactive; GDH-TPI counter-1: inactive; Bead autofluor: inactive; BoNT F protease: inactive; Mtb FBA confirm: 52; GDH-TPI counter-2: 45

What do the screens show for `CCOC(=O)c1cc(-c2ccc(OC)cc2)nc2c1c(C)nn2CCC#N`?
Mtb FBA inh: 31; BoNT A protease: inconclusive; Anthrax LF inh2: inactive; GDH-TPI counter-1: 31; Bead autofluor: 20850; BoNT F protease: inactive; Mtb FBA confirm: 76; GDH-TPI counter-2: 60

Results for CCOC(=O)c1cnc2cc3c(cn2c1=O)CCCC3 ?
Mtb FBA inh: 94; BoNT A protease: inactive; Anthrax LF inh2: inactive; GDH-TPI counter-1: inactive; Bead autofluor: inactive; BoNT F protease: inactive; Mtb FBA confirm: active; GDH-TPI counter-2: active

Results for S=c1[nH]c(-c2ccccc2)cn1/N=C/c1cccs1 ?
Mtb FBA inh: 31; BoNT A protease: inactive; Anthrax LF inh2: inactive; GDH-TPI counter-1: 40; Bead autofluor: inactive; BoNT F protease: inactive; Mtb FBA confirm: 152; GDH-TPI counter-2: 126

Results for COc1ccc2cc(C(=O)NCc3ccccc3CN3CCCC3)ccc2c1 ?
Mtb FBA inh: 33; BoNT A protease: inactive; Anthrax LF inh2: inactive; GDH-TPI counter-1: inactive; Bead autofluor: inactive; BoNT F protease: inactive; Mtb FBA confirm: 115; GDH-TPI counter-2: 104
